TMEM16A act = TMEM16A chloride channel activators or potentiators, primary screen, cell-based, HTS; 340,000 tested, 0.3% active; HEK293 TMEM16A/YFP-H148Q/I152L, iodide quench fluorescence; hits give low values; AID 623877, 2012; B-score at 10 µM; Anoctamin-1 (Mus musculus), Q8BHY3;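 active means fluorescence-ratio B-score plate-corrected deviation score at least 3 library SD below zero, with starting fluorescence score within 5 deviations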;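 further: channel opened by trigger with iodide after compound preincubation; score built on the fluorescence ratio of max minus min over baseline; more negative score means more quench and so TMEM16A activation or potentiation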
MEKK2mut PB1 HTS = MEK5 binding signal on mutant MEKK2 PB1, primary screen, biochemical, multiplex bead flow cytometry, Alexa488-MEK5. Alexa488-MEK5 binding to MEKK2 mutant. percent response, % at 10 µM. 290,000 tested, 0.35% active. AID 1530, 2009; in the data active means percent response above about 24%, passing the limit was not always enough
ANO1 block = TMEM16A chloride channel inhibitors, primary screen, cell-based, HTS. Anoctamin-1 (Mus musculus), Q8BHY3. HEK293 TMEM16A/YFP iodide influx fluorescence, ionomycin. normalized B-score (activity score, 25-100; higher = stronger inhibition) at 10 µM. 310,000 tested, 1.2% active. AID 588511, 2011;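 active means ratio plate-corrected score three or more library SD toward inhibition, starting fluorescence score within five deviations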;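 further: score derived from kinetic fluorescence span divided by baseline fluorescence per well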
MEKK3 PB1 HTS = modulators of MEKK3-MEK5 PB1 binding, primary screen, biochemical, wildtype MEKK3, multiplex bead flow cytometry, Alexa488-MEK5. bead-based flow cytometry, Alexa488-MEK5 binding to MEKK3; actives lie on both sides; 0 = blocked by unlabeled MEK5, 100 = vehicle. 290,000 tested, 1.4% active. binding response (% of control), % at 10 µM. Mitogen-activated protein kinase kinase kinase 3 (Homo sapiens), Q99759. AID 1529, 2009;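 active means binding response more than 3 SD above or below the average of its plate-row segment, actives on both sides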;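 further: Alexa488 bead fluorescence after subtracting the streptavidin-only scavenger bead signal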
Target sequence (Q99759 whole entry, looked up): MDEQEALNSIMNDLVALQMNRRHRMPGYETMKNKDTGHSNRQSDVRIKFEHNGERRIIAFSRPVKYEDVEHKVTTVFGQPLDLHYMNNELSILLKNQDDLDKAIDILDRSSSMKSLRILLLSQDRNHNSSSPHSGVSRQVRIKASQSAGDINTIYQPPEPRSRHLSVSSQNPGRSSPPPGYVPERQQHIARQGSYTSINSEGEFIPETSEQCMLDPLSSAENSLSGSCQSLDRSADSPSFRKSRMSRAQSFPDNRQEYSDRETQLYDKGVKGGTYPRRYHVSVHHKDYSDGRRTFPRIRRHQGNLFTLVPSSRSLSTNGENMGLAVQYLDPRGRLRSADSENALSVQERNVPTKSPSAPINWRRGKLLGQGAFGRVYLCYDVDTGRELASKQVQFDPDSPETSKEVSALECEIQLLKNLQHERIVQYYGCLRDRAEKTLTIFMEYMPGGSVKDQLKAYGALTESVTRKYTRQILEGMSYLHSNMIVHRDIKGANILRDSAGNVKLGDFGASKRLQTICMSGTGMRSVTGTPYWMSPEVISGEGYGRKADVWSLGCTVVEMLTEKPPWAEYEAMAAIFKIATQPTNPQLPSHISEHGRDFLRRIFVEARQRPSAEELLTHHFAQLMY
MEKK2 WT-MEK5 = modulators of MEK5 binding to wildtype MEKK2, primary screen, biochemical, multiplex bead flow cytometry, Alexa488-MEK5; Alexa488-MEK5 binding to MEKK2 WT; actives lie on both sides; 290,000 tested, 1.1% active; AID 1531, 2009; binding response (% of control), % at 10 µM; in the data active means binding response below about 67% or above about 130%
NTR1 agonist = agonists of human NTR1, primary screen, imaging, U2OS cells, beta-arrestin-GFP, high content; Neurotensin receptor type 1 (Homo sapiens), P30989; NTR1-U2OS beta-arrestin-GFP spot imaging, agonist mode; activation, % at 20 µM; 330,000 tested, 0.17% active;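 active means activation at or above 40% of the spot to cytoplasm intensity ratio, with at least 20 cells analyzed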
MEKK2wt confirm = modulators of MEK5 binding to wildtype MEKK2, confirmation, biochemical, single concentration, multiplex bead flow cytometry; Alexa488-MEK5 binding to MEKK2 WT; actives lie on both sides; binding response (% of control), % at 10 µM; shares compounds with MEKK3 PB1 HTS; 5,900 tested, 2.4% active; in the data active means binding response below about 16% or above about 210%; inactive means in between
MEKK2mut-MEK5 = mutant MEKK2 PB1-MEK5 binding signal retest – biochemical, single concentration, multiplex bead flow cytometry, confirmation; shares compounds with MEKK3 PB1 HTS; Alexa488-MEK5 binding to MEKK2 mutant; percent response, % at 10 µM; 5,900 tested, 2% active; in the data active means percent response mostly above about 71%, no sharp cut-off; inactive means mostly below about 38%;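 further: higher means compound restores mutant binding toward wildtype level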
MEKK3-MEK5 inh = MEKK3 wild-type PB1 binding to MEK5, inhibitors, confirmation, biochemical, bead multiplex flow cytometry, single concentration, wildtype; binding response (% of control), % at 10 µM; Alexa488-MEK5 binding to MEKK3; hits give low values; shares compounds with MEKK3 PB1 HTS; 5,900 tested, 1.8% active;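 active means binding response below 72% of control, or above a set upper limit, though filed actives all read lower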
Each line names hits and unclear results; the compound was inactive in the other large screens (follow-up assays come after a bar, where shown); [ ] = dose if it differs, or a comment. Hits are enriched below; roughly 3.4% of the tested compounds scored in any of these assays.

Cc1cc(CN2CCCC(C(=O)Nc3cccc(-n4cccn4)c3)C2)cc(C)c1O (centres undefined)	none
O=C(c1ccccn1)N1CC=C(c2ccccc2)CC1	none (no result: MEKK2mut PB1 HTS, ANO1 block, MEKK3 PB1 HTS, MEKK2 WT-MEK5, NTR1 agonist)
CCCCCCn1c(=O)c(-c2ccccc2)c(O)c2ccccc21	none
COC(=O)N1N=C(c2ccccc2)CC1(O)C(F)(F)F (centres undefined)	MEKK3 PB1 HTS 0.0[inhibitor], MEKK2 WT-MEK5 -5.0[inhibitor] | MEKK2wt confirm inactive | MEKK2mut-MEK5 inactive | MEKK3-MEK5 inh inactive
CCCCSc1cc(=O)[nH]c(N)n1	MEKK3 PB1 HTS 70.0[inhibitor] | MEKK2wt confirm inactive | MEKK2mut-MEK5 inactive | MEKK3-MEK5 inh inactive
CC1(C(=O)c2ccccc2)C2c3c(ccc4ccccc34)OC(=O)C21C(=O)N1CCOCC1 (centres undefined)	none
O=C(O)C(Cc1ccccc1)N1C(=O)/C(=C/c2ccccc2)SC1=S (centres undefined)	none
O=C(CSCC(=O)NC1CCCC1)Nc1ccccc1	MEKK3 PB1 HTS 128 | MEKK2wt confirm inactive | MEKK2mut-MEK5 inactive | MEKK3-MEK5 inh inactive
CCCCCNCC(=O)Nc1cccc(C(=O)Nc2cccc(C(F)(F)F)c2)c1	MEKK2 WT-MEK5 174 | MEKK2wt confirm inactive | MEKK2mut-MEK5 inactive | MEKK3-MEK5 inh inactive
O=C(CN1CC(c2ccccc2)CC1=O)N/N=C/c1cc(Br)ccc1O (centres undefined)	MEKK3 PB1 HTS 141 | MEKK2wt confirm inactive | MEKK2mut-MEK5 inactive | MEKK3-MEK5 inh inactive
CCN(c1ccc(N=Cc2c(O)n(Cc3ccc(OC)cc3)c(=O)c3ccccc23)cc1)C(C)C	MEKK2mut PB1 HTS 175, MEKK3 PB1 HTS 56[inhibitor] (no result: ANO1 block, MEKK2 WT-MEK5, NTR1 agonist) | MEKK2wt confirm inactive | MEKK2mut-MEK5 inactive | MEKK3-MEK5 inh inactive
Cc1ccc(CSc2nnc(-c3ccc(NS(=O)(=O)c4ccccc4)cc3)o2)cc1	MEKK3 PB1 HTS 21[inhibitor], MEKK2 WT-MEK5 26[inhibitor] | MEKK2wt confirm inactive | MEKK2mut-MEK5 inactive | MEKK3-MEK5 inh inactive
CCOc1ccccc1CN1CCN(Cc2c[nH]c3ccccc23)CC1CCO (centres undefined)	MEKK2 WT-MEK5 134 | MEKK2wt confirm inactive | MEKK2mut-MEK5 inactive | MEKK3-MEK5 inh inactive
Cc1cc(C(=O)Nc2ccc(C#N)cc2)on1	MEKK3 PB1 HTS 4.0[inhibitor], MEKK2 WT-MEK5 8.0[inhibitor] | MEKK2wt confirm inactive | MEKK2mut-MEK5 inactive | MEKK3-MEK5 inh inactive
Cc1ccccc1NC(=S)NNc1ncc(C(F)(F)F)cc1Cl	none
O=C(C[n+]1cc(-c2ccccc2)n2c1CCC2)Nc1nc(-c2ccc(F)cc2)cs1	MEKK2 WT-MEK5 181 | MEKK2wt confirm inactive | MEKK2mut-MEK5 inactive | MEKK3-MEK5 inh inactive
CCc1c2ccccc2nn1-c1ccccc1C(=O)C(C)=O	none
C[N+]1(CC(=O)Nc2ccc(F)cc2)CCN(C(=O)c2ccco2)CC1	none
COC(=O)c1cccc(S(=O)(=O)N2CCC(NC(=O)Nc3cccc(F)c3)CC2)c1	none
CC(C)(C)n1nnnc1C(c1cccnc1)N(Cc1ccccc1)Cc1cccs1 (centres undefined)	MEKK3 PB1 HTS 2.0[inhibitor], MEKK2 WT-MEK5 2.0[inhibitor] | MEKK2wt confirm inactive | MEKK2mut-MEK5 inactive | MEKK3-MEK5 inh inactive
COc1ccccc1Oc1ccc2c(c1)C(=O)N(c1ccccc1)C2=O	none
Cc1[nH]c2ccccc2c1/C=N/NC(N)=S	none
Cc1cccc(C)c1NC(=S)NNc1ncc(C(F)(F)F)cc1Cl	none
CCOc1ccccc1CN1CCN(C2CCN(c3ccccc3F)CC2)CC1CCO (centres undefined)	MEKK3 PB1 HTS 75[inhibitor] | MEKK2wt confirm inactive | MEKK2mut-MEK5 inactive | MEKK3-MEK5 inh inactive
Cc1occc1-c1nnc(SCC(=O)Nc2ccc(F)cc2)n1Cc1ccccc1	MEKK3 PB1 HTS 2.0[inhibitor], MEKK2 WT-MEK5 2.0[inhibitor] | MEKK2wt confirm inactive | MEKK2mut-MEK5 inactive | MEKK3-MEK5 inh inactive
O=C(Cc1coc(-c2ccc(F)cc2)n1)Nc1ccccc1	MEKK3 PB1 HTS 2.0[inhibitor], MEKK2 WT-MEK5 2.0[inhibitor] | MEKK2wt confirm inactive | MEKK2mut-MEK5 inactive | MEKK3-MEK5 inh inactive
Cc1ccc(C(=O)CNc2ccc(Cl)cc2)cc1	MEKK3 PB1 HTS 1.0[inhibitor], MEKK2 WT-MEK5 1.0[inhibitor] | MEKK2wt confirm inactive | MEKK2mut-MEK5 inactive | MEKK3-MEK5 inh inactive
COc1cc(C)nc(N2CCC(C(=O)NCC3CCCO3)CC2)n1 (centres undefined)	none (no result: MEKK2mut PB1 HTS, MEKK3 PB1 HTS, MEKK2 WT-MEK5)
CC(C)C(=O)NNC(=O)CSc1nc(C2CCCCC2)nc2ccccc12	MEKK3 PB1 HTS 140 | MEKK2wt confirm inactive | MEKK2mut-MEK5 inactive | MEKK3-MEK5 inh inactive
CC(C)CC(N=Cc1c(O)c2ccccc2oc1=O)C(=O)O (centres undefined)	MEKK3 PB1 HTS 73.0[inhibitor] | MEKK2wt confirm inactive | MEKK2mut-MEK5 inactive | MEKK3-MEK5 inh inactive
CC(C)(C)[C@@H]1C=C(C(=O)O)[C@H](c2ccc(Cl)cc2)N1S(=O)(=O)c1ccccc1	none (no result: TMEM16A act, MEKK2mut PB1 HTS, ANO1 block, MEKK3 PB1 HTS, MEKK2 WT-MEK5)
Cc1[nH]n(-c2ccc(F)cc2)c(=O)c1C=Nc1ccc(S(=O)(=O)N(C)C)cc1	MEKK2 WT-MEK5 11[inhibitor] | MEKK2wt confirm inactive | MEKK2mut-MEK5 inactive | MEKK3-MEK5 inh inactive
CS(=O)(=O)c1ccc(CNC(=O)C2(C(F)(F)F)C/C(=C\Cc3ccccc3)CCCO2)cc1 (centres undefined)	MEKK3 PB1 HTS 81[inhibitor] | MEKK2wt confirm inactive | MEKK2mut-MEK5 inactive | MEKK3-MEK5 inh inactive

Bioassay records deposited in PubChem BioAssay by several laboratories.
